D1 antagonist: antagonists of human D1 dopamine receptor; P21728; HEK293 TREx D1 cells, calcium flux, dopamine EC80; stronger effect = lower value; activity change, negative = inhibition, % at 10 µM; hit rate 3.2% among 360,000; AID 504652; in the data active = activity change below about -30%; note: % is set by controls: 0 for no effect and ±100 for the full control effect
Target sequence (P21728 whole entry, looked up): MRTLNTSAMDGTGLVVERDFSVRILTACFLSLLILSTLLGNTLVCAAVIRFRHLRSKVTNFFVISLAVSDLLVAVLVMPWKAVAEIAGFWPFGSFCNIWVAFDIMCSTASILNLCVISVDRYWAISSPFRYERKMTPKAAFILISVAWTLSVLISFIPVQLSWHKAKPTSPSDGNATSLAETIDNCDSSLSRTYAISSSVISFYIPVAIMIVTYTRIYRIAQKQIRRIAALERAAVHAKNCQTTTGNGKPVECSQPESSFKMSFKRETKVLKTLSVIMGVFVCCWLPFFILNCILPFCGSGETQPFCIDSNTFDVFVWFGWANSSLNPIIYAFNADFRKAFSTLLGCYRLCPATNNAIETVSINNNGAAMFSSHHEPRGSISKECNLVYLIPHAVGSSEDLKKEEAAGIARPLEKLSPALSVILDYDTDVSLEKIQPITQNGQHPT
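Compound effects on dopamine-evoked calcium signalling were measured in tetracycline-induced HEK293 Trex D1 cells. Dopamine at EC80 followed a 180 s compound pre-read, and fluorescence was tracked kinetically for 180 s more.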
D1 PAM: potentiators of human D1 dopamine receptor; potentiation, % at 10 µM; hit rate 0.036% among 360,000; HEK293 TREx D1 cells, calcium flux, dopamine EC20 potentiation; in the data active = potentiation above about 30%; note: 0% is about no effect
D1 ag: agonists of human D1 dopamine receptor; P21728; HEK293 T-REx D1 cells, calcium flux, agonist mode; activation, % at 2 µM; hit rate 1% among 360,000; note: 0% is about no effect
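Tetracycline-induced HEK293 TREx D1 cells, force-coupled to calcium signalling, were dye-loaded with a no-wash calcium kit. Compound was pin-added after a 10 s baseline. Fluorescence was read kinetically at 1 cycle/s for 180 s, with calcium rises flagged as agonism.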
LDHA block: LDHA (human) enzyme inhibition; P00338; purified LDHA, NADH/diaphorase-resazurin fluorescence; stronger effect = lower value; activity change, % (values are at about 110 or 230 µM); hit rate 0.15% among 480,000; in the data active = activity change below about -30%;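 note: plate controls were DMSO wells for no effect and wells without enzyme for full effect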
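Human LDH5 at 2 nM final in Tris HCl pH 7.4 with 0.06 mM NADH and 0.2 mM pyruvate, reacted 5 minutes at room temperature. Remaining NADH coupled via diaphorase/resazurin; resorufin fluorescence read at 0 and 20 minutes, normalized to enzyme-free and DMSO wells.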
TRHR agonist: TRH receptor (human) agonism; P34981; TRHR cells, calcium flux fluo-8, FDSS agonist mode; activation, % at 2 µM; hit rate 0.18% among 360,000; AID 493084; note: 0% is about no effect
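TRHR-expressing cells, plated overnight in medium with 10% serum, were loaded with fluo-8 calcium dye at room temperature. After a 10 s baseline, library compound was pin-added and calcium release was recorded kinetically (ex 480/em 530) as agonist response.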
TRHR PAM: TRH receptor (human) allosteric enhancement; P34981; TRHR cells, fluo-8 calcium fluorescence, EC20 TRH enhancement; enhancement, % at 2 µM; hit rate 0.66% among 360,000; in the data active = enhancement above about 30%; note: 0% is about no effect
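Enhancer read-out: after compound pinning and an initial kinetic agonist-mode read, an EC20 of TRH (10 nM final) was injected and fluo-8 calcium signal (Ex 480/Em 530) followed at 1 s/cycle for 100 cycles in TRHR-expressing cells.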
Active calls of the source: *; nt = not tested or not shown. Sampled rows, rich in hits. Any-hit rate of the full collection: about 3.6%. Cut-off read from the data, not from the text of the source, unless noted: active = activation above about 30%; inactive = the rest.

SMILES | D1 antagonist | D1 PAM | D1 ag | LDHA block | TRHR agonist | TRHR PAM
O=C(Nc1c(Cl)cccc1Cl)c1cc(-c2ccc3c(c2)OCO3)on1 | -17 | -1 | 7 | -3 | 2 | -4
CCN(CC(=O)Nc1sc2c(c1C#N)CCC(C)C2)Cc1nc2ccccc2c(=O)[nH]1 (stereo unspecified) | -61* | -13 | 3 | 4 | 0 | 7
O=C(CNCCN1CCOCC1)Nc1ccccc1Sc1ccccc1 | -6 | -3 | 1 | -31* | 0 | 2
Cc1ccc(OCCCCNC2CCCC(C)C2C)c(C)c1 (stereo unspecified) | 22 | 0 | 42* | -15 | 1 | 6
C=CCn1cc(C(=O)N2CCN(C)CC2)c(=O)c2cc(S(=O)(=O)N3CCCC3)ccc21 | -2 | nt | 3 | -1 | 0 | -3
Cc1cc(Br)ccc1NC(=O)CNC(=O)c1ccc(-n2cncn2)c([N+](=O)[O-])c1 | -8 | -5 | -1 | -3 | 0 | 12
Cc1ccc(NC(=O)CN2CCOCC2)cc1C | -40* | -2 | 8 | -2 | 0 | 3
CCCOc1ccccc1N1C(=O)CC(N(O)c2ccccc2)C1=O (stereo unspecified) | 13 | 2 | 2 | 0 | 0 | 38*
COc1ccc(Cl)cc1Nc1nc(N)c(C(=O)c2ccc(C)cc2C)s1 | nt | nt | nt | -1 | nt | nt
COc1ccc(CCNC(=O)c2ccc3c(c2)NC(=O)CS3)cc1OC | -33* | -1 | 1 | 3 | 0 | 2
COc1ccc2nc(C)cc(Nc3ccccc3O)c2c1 | -35* | -5 | -1 | 3 | 1 | -3
CC(CCc1ccccc1)NC(=O)C(=O)NCc1n[nH]c(=O)c2ccccc12 (stereo unspecified) | nt | nt | nt | 5 | nt | nt
Brc1ccc(C=Nc2cccc3ccccc23)cc1 | nt | nt | nt | -18 | nt | nt
O=[N+]([O-])c1cccc(NC(=S)Nc2nc(-c3ccc(Cl)cc3Cl)cs2)c1 | -31* | -7 | 7 | nt | 1 | 3
O=C(Cn1nc(Cc2ccncc2)c2ccccc2c1=O)Nc1cc(F)ccc1F | nt | nt | nt | -2 | nt | nt
O=C(/C=C/c1ccccc1C(F)(F)F)c1cc2ccccc2o1 | nt | nt | nt | 4 | nt | nt
CN(C)C(=O)c1ccc(NC(=O)c2cccc(S(=O)(=O)N3CCN(Cc4ccccc4)CC3)c2)cc1 | nt | nt | nt | 1 | nt | nt
CCn1c(SCC(=O)Nc2cccc(C(F)(F)F)c2)nc2c(c1=O)SCC2 | nt | nt | nt | -3 | nt | nt
CCOc1ccc(N2CC(C(=O)Nc3cc(OCC)c(N4CCOCC4)cc3OCC)CC2=O)cc1 (stereo unspecified) | 8 | 0 | 2 | 0 | -1 | 4
COc1cccc(N2CCN(C(=O)c3cccc(-n4c(C)nc5cccnc54)c3)CC2)c1 | -11 | -1 | 1 | 6 | 0 | 6
COc1cc(C#N)ccc1OC(C)C(=O)c1ccccc1 (stereo unspecified) | nt | nt | nt | 2 | nt | nt
O=[N+]([O-])c1cc(S(=O)(=O)Nc2cccc(C(F)(F)F)c2)ccc1-n1nnc2ccccc21 | -15 | -7 | 15 | -6 | 0 | -4
CN(CCOc1ccc(Cl)cc1)C(=O)C1CCN(C(=O)c2ccc(F)cc2)CC1 | -33* | -12 | 13 | -2 | 1 | 18
CCC1(c2ccc(F)cc2)NC(=O)N(CC(=O)Nc2cccnc2Cl)C1=O (stereo unspecified) | 6 | 5 | 43* | 4 | 5 | 4
Cc1cccc(OCCCC(=O)Nc2ccc3c(C)cc(=O)oc3c2)c1 | nt | nt | nt | 4 | nt | nt
SMILES | D1 antagonist | D1 PAM | D1 ag | LDHA block | TRHR agonist | TRHR PAM
CC(Nc1ncccc1[N+](=O)[O-])c1cccc(Cl)c1 (stereo unspecified) | nt | nt | nt | 0 | nt | nt
CN1CCN(S(=O)(=O)c2cccc(C(=O)Nc3nc(-c4ccccc4)cs3)c2)CC1 | -32* | -5 | 15 | -3 | -1 | 9
CC(C)OC(=O)C(NC(=O)c1ccccc1)=C1CCCCC1 | -38* | -2 | 4 | 0 | -1 | -5
O=C(NCCc1c[nH]c2ccccc12)/C(=C\c1cccs1)NC(=O)c1ccccc1 | -42* | -7 | 0 | 2 | 0 | -2
COc1cccc2c1cc1c(=O)n(CC(=O)NCCCc3ccccc3)nc(C)n12 | -39* | 5 | 2 | -14 | 0 | 0
CNc1cnn(-c2ccccc2)c(=O)c1Cl | -71* | -1 | 2 | -1 | 0 | 1
COc1ccc(CN=Cc2[nH]c3ccc(Br)c(Cl)c3c2O)cc1 | 1 | -6 | 2 | 26 | 1 | -3
CC(=O)Nc1ccc2c(c1)OCCOCCOc1cc(NC(C)=O)ccc1OCCOCCOCCO2 | -70* | -3 | 1 | nt | -1 | -23
COc1ccc(Cl)cc1NC(=O)Cc1coc2cc(C)c(C)cc12 | nt | nt | nt | 7 | nt | nt
CSc1ccc(NC(=O)C(C)N2CCN(C)CC2)cc1 (stereo unspecified) | -2 | -6 | 4 | -35* | 0 | 12
N#Cc1cc(NC(=O)C2CC2)ccc1OCC(F)(F)F | nt | nt | nt | 0 | nt | nt
COc1ccc(OCc2cc(C(=O)NCc3nc(C)cs3)no2)c(Cl)c1 | -35* | 8 | 17 | 1 | 2 | 17
CC(C)(C)c1ccccc1OCC(O)Cn1nc(C(N)=O)c2ccccc2c1=O (stereo unspecified) | nt | nt | nt | 7 | nt | nt
COc1ccc(C2SCCN2C(=S)Nc2cccc(C(F)(F)F)c2)cc1 (stereo unspecified) | -36* | -9 | 56* | -2 | 0 | 14
CN1CCN(C(=O)C2=C[C@@H](c3csc4ccccc34)C[C@@H](OCc3ccc(CO)cc3)O2)CC1 | -5 | -2 | 41* | -3 | 2 | -6
O=C(Cc1n[nH]c(=O)c2ccccc12)NCC(=O)N1CCN(Cc2ccccc2)CC1 | nt | nt | nt | 4 | nt | nt
Cc1ccc(-c2c(C#N)c(N)nc3c2CCCC3)o1 | 24 | 0 | 39* | -5 | 0 | 4
C=CCc1ccccc1OCC(O)CN1CCN(c2ccccc2)CC1 (stereo unspecified) | -39* | 0 | -3 | 5 | -2 | 5
O=C(Nc1ccc(F)c(F)c1)NC1CCCCC1 | -32* | -6 | 18 | 3 | 1 | 0
NC1=NC[C@H](Cc2ccccc2)N1CCc1cccc(F)c1 | -37* | -3 | 1 | -5 | 0 | 3
Cc1ccc(S(=O)Cc2nc(-c3ccc(C(=O)NCCN4CCCCC4)cc3)oc2C)cc1 (stereo unspecified) | nt | nt | nt | -2 | nt | nt
CCOc1ccc(CONS(=O)(=O)c2ccc(NC(C)=O)cc2)cc1Cl | -25 | -9 | 69* | 0 | 0 | -3
CCN1CCN(c2nc3c(c(=O)[nH]c(=O)n3C)n2CC(O)COc2ccc(Cl)cc2)CC1 (stereo unspecified) | nt | nt | nt | -5 | nt | nt
O=C(N/N=C/c1ccc(Cl)cc1Cl)c1cccs1 | nt | nt | nt | 8 | nt | nt
O=C1CC(c2ccccc2)Sc2nc(-c3ccc(F)cc3)nn21 (stereo unspecified) | 16 | -2 | 2 | -10 | 0 | 1
CN(C(=O)c1cc2sccc2n1C)C1CCCCC1 | -35* | 2 | 3 | 7 | 0 | -1

Screening results from PubChem BioAssay.
